Screening results from PubChem.
This is a sample that favours compounds with a hit; in the whole collection about 2.8% have one here.
TNF necrop inh – inhibitors of TNF-alpha induced necroptosis in Jurkat FADD-/- cells | Jurkat FADD-/- TNF necroptosis rescue, ATP luminescence, 24 h; 0 = TNF only, 100 = no-TNF cells | AID 463075 | activation (protection from cell death), % at 10 µM | 220,000 compounds, 0.068% hits;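 active = activation, meaning protection from cell death, of at least 50% relative to plate controls; inactive = activation below 50%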;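 also: necroptosis triggered by 40 ng/mL TNF-alpha added together with compound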
Mcl1-Bid inh – Mcl-1/Bid interaction inhibition | 220,000 compounds, 0.97% hits | TR-FRET Mcl-1/Bid-Dy647 peptide binding, 1536-well | inhibition, % at 21.7 µM;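 active = compounds that cut the binding signal by more than half at the single screening dose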;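 also: His-tagged Mcl-1 with europium anti-His antibody binding Bid BH3 peptide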
Target sequence (Q07820 whole entry, looked up): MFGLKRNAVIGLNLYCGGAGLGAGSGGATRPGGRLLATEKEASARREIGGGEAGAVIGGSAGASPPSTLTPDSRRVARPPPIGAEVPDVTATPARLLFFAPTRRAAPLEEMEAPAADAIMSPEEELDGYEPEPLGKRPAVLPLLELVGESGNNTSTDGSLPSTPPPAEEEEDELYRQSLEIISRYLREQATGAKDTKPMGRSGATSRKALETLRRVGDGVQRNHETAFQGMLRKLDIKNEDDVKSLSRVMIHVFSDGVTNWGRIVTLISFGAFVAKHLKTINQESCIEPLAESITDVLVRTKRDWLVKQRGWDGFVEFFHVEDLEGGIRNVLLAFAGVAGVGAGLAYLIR
m-calpain inh – inhibitors of pig calpain II. purified calpain II, fluorogenic peptide substrate, 30 min. inhibition, % at 16 µM. 220,000 compounds, 0.37% hits;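 active = inhibition above about 50%, limit read from the data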
Mcl1-Noxa inh – Mcl-1/Noxa interaction inhibition; Q07820; TR-FRET Mcl-1/Noxa peptide binding, 2 h; inhibition, % at 21.7 µM; 220,000 compounds, 1.5% hits;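 active = compounds that cut the protein-peptide binding signal by more than 50% relative to plate controls in a single-dose test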;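 also: His-tagged Mcl-1 with rhodamine Noxa BH3 peptide and terbium anti-His antibody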
Bim-Mcl-1 – human Bim-Mcl-1 interaction inhibition; 190,000 compounds, 0.1% hits; inhibition, % at 10 µM; Q07820; AID 1009; Bead-based flow cytometry, Bim peptide-Mcl-1 binding; in the data active = inhibition above about 40%
L929 necroptosis – blocks zVAD induced death of L929 cells | 220,000 compounds, 0.38% hits | AID 1377 | viability rescue, % at 10 µM | L929 zVAD necroptosis rescue, ATP luminescence, 24 h; with zVAD 60 µM;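 active = activation, scaled between plate controls, above about 75%, limit read from the data; inactive = activation under that limit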
zVAD death conf – confirmed blocker of zVAD induced death in L929 cells | 760 compounds, 16% hits | activation (protection from necroptosis), % at 10 µM | L929 zVAD-induced necroptosis rescue, ATP luminescence, 24 h | shares compounds with L929 necroptosis;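 active = mean protection from necroptosis of at least 50% over duplicate tests; inactive = mean protection below 50%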
Of the large screens only hits and unclear results are named; the others gave an inactive call (follow-up assays come after a bar, where shown).

ClC1=C(Cl)C(Cl)=C(Cl)C1=C/C=C/c1ccccc1	L929 necroptosis 112 (no result: Bim-Mcl-1) | zVAD death conf inactive
CCOC(=O)C1CCCN(c2c(N3CCN(C)CC3)c(=O)c2=O)C1 (centres undefined)	none
COc1ccc(CCNCC(=O)Nc2ccccc2C(F)(F)F)cc1	none
O=C(Cn1nnc(-c2ccc(Cl)cc2)n1)NCC1CCCCC1	L929 necroptosis 88 | zVAD death conf inactive
CC(C)c1ccc(-n2cnn(-c3ncccc3[N+](=O)[O-])c2=O)cc1	L929 necroptosis 78 | zVAD death conf inactive
CCOc1ccccc1NC(=O)Nc1ccccn1	L929 necroptosis 79 (no result: Bim-Mcl-1) | zVAD death conf inactive
O=C(CCCN1C(=O)/C(=C/c2ccccc2Cl)SC1=S)NNC(=O)c1ccccc1	none
CN1CCC(NC(=S)Nc2cccc([N+](=O)[O-])c2)CC1	none
CCCC(=O)Nc1cccc(C(=O)Nc2nccs2)c1	L929 necroptosis 98 | zVAD death conf inactive
COc1ccc(C(=O)/C=C/c2cn(CC(O)CN3CCOCC3)c3ccccc23)cc1 (centres undefined)	L929 necroptosis 82 | zVAD death conf inactive
COc1ccc(S(=O)(=O)NCCC(=O)NC2CCCCCCC2)cc1	L929 necroptosis 81 | zVAD death conf inactive
O=C(Cn1nnc(-c2ccc(Cl)cc2)n1)NC1CC2CCC1C2 (centres undefined)	L929 necroptosis 83 | zVAD death conf inactive
N#C/C(=C1\CCCN1)c1nc2ccccc2c(=O)[nH]1	none
Cc1ccc(CN2CCN(Cc3nc4ccccc4nc3C)CC2CCO)cc1 (centres undefined)	none (no result: Bim-Mcl-1)
Cc1ccc2c(c1)C1CN(C)CCC1N2C(=O)Nc1ccc(Cl)cc1 (centres undefined)	L929 necroptosis 82 | zVAD death conf inactive
CC(C)N1CCN(Cc2ccc3c(c2)Cc2ccccc2-3)CC1CCO (centres undefined)	none
O=C(COc1ccccc1[N+](=O)[O-])Nc1ccc(NC(=O)c2cc3ccccc3o2)cc1	none
CC(C(=O)Nc1nncs1)N1C(=O)C2C3C=CC(C3)C2C1=O (centres undefined)	L929 necroptosis 78 | zVAD death conf inactive
CCOC(=O)c1c(N)nn(C(=O)c2ccccc2F)c1-c1ccc(OC)cc1	L929 necroptosis 78 | zVAD death conf inactive
CCOc1ccccc1-n1c(SCC(=O)Nc2ccc(CC)cc2)nc2n[nH]c(C)c2c1=N	L929 necroptosis 80 | zVAD death conf inactive
CC(C)(C)c1ccc(/C=N/N2CCN(c3ccccn3)CC2)cc1	L929 necroptosis 82 (no result: Bim-Mcl-1) | zVAD death conf inactive
OC(Cn1ccnc1)c1ccc(Cl)cc1Cl (centres undefined)	none
O=C(OCC(=O)N1CCN(C(=O)c2ccco2)CC1)c1cc(-c2ccccc2)nc2ccccc12	none
O=C(Nc1ccccc1)n1ccc(-c2ccc(-n3ccnc3)cc2)n1	L929 necroptosis 76 | zVAD death conf inactive
O=C(C1=NNCC1c1ccc(Cl)cc1)C1CO1 (centres undefined)	TNF necrop inh 57, L929 necroptosis 89 | zVAD death conf 94
O=C(Nc1nc2ccc(Cl)cc2s1)C1CCCO1 (centres undefined)	none
CC1(c2ccccc2Cl)NC(=O)N(CC(=O)Nc2ccc3c(c2)OCO3)C1=O (centres undefined)	none
CCC1(c2ccccc2)C(=O)NCNC1=O	L929 necroptosis 75 | zVAD death conf inactive
COc1ccc(CC(=O)NC2CC(C)(C)NC(C)(C)C2)cc1	none
CCC(=O)Nc1cccc(C(=O)Nc2nccs2)c1	L929 necroptosis 86 | zVAD death conf inactive
CC1(C(=O)OCC(=O)Nc2ccc3ccccc3c2)CC1(Cl)Cl (centres undefined)	L929 necroptosis 78 | zVAD death conf inactive
CC(C)C(=O)Nc1cccc(C(=O)Nc2nccs2)c1	L929 necroptosis 77 | zVAD death conf inactive
Cn1c(N)c(C(=O)COC(=O)CCc2nc3ccccc3s2)c(=O)n(C)c1=O	none
CCc1[nH]c(=O)c(C#N)c2c1CCCC2	none
O=C(CSc1nnc(COc2ccccc2)o1)N1CCOCC1	none
N#C/C(=C\c1ccc(N2CCCCC2)c([N+](=O)[O-])c1)c1nn(-c2ccccc2)c(N)c1C#N	none
CC(C)Cn1c(N)c(C=O)c(=O)[nH]c1=O	none
COCCNC(=O)NC12CC3(C)CC(C)(CC(C)(C3)C1)C2	none
N#Cc1cc2c(nc1SCC(=O)Nc1sc3c(c1C#N)CCC3)CCC2	none
Cc1ccccc1-c1nn(-c2ccc(F)cc2F)cc1CNCCCN(C)C	none
O=C(Nc1nsc(-c2ccccc2)n1)c1cccs1	L929 necroptosis 75 | zVAD death conf inactive
Cc1ccc(-c2nc3ccccc3[nH]2)cc1NC(=O)c1ccc2c(c1)OCO2	none
O=C(Nc1cc(C(F)(F)F)ccc1-n1cncn1)c1ccc(-c2ccccc2)cc1	none
CC(C)(C)/C(O)=C/c1nc2ccccc2oc1=O	L929 necroptosis 88 | zVAD death conf inactive
c1ccc(Nc2nc3ccccc3[nH]2)nc1	L929 necroptosis 75 | zVAD death conf inactive
N#Cc1nc(COc2ccc(Cl)cc2Cl)oc1N1CCN(c2ccccc2)CC1	none
COc1ccc(Nc2nc(NCc3ccco3)nc(N/N=C/c3ccc(O)cc3)n2)cc1	none
CCS(=O)(=O)c1nc(S(=O)(=O)c2ccc(C)cc2)c(NCCCN(C)C)s1	none
Cc1ccc(-c2nc(Nc3ccccc3)n[nH]2)cc1	L929 necroptosis 77 | zVAD death conf 77
CC(C)(C)n1cn[nH]c1=S	none (no result: Bim-Mcl-1)
NC(=O)c1c(-c2ccccc2)oc2ccc(O)cc12	L929 necroptosis 85 | zVAD death conf inactive
COc1ccc(Nc2ccccc2N)cc1	L929 necroptosis 92 | zVAD death conf inactive
CSc1ccccc1NC(=O)CN1CCCCC1	none
CC(C)(C)NC(=O)Cn1nnc(-c2ccc(Cl)cc2)n1	L929 necroptosis 84 | zVAD death conf inactive
COc1ccccc1OCC(=O)NNC(=O)C(=O)N1CCCC1	none
O=C(COC(=O)c1ccc(O)cc1)Nc1ccc(Cl)cc1	L929 necroptosis 78 | zVAD death conf inactive
COc1ccc(S(=O)(=O)c2cnc3ccccc3n2)cc1	L929 necroptosis 76 | zVAD death conf inactive
O=S(=O)(c1ccc(-c2csc(-c3cccnc3)n2)cc1)N1CCOCC1	L929 necroptosis 85 | zVAD death conf inactive
O=C(Oc1ccc(Nc2ncnc3ccccc23)cc1)c1cccnc1	Mcl1-Bid inh 73, L929 necroptosis 80 | zVAD death conf inactive
O=C(Nc1cccc(Oc2ccc3c(c2)C(=O)NC3=O)c1)c1cccs1	L929 necroptosis 87 | zVAD death conf inactive
C/C(=N\OCc1ccc(C#N)cc1)c1cc2ccccc2o1	L929 necroptosis 78 (no result: Bim-Mcl-1) | zVAD death conf inactive
COc1cc(Cl)c(C)cc1NC(=O)c1ccc(S(C)(=O)=O)cc1	none
CC(C)(C)n1nc(-c2ccc(F)cc2)c2c(N)ncnc21	L929 necroptosis 79 | zVAD death conf inactive
CCN(CCO)c1ccc(N=Nc2cc(C)[nH]n2)cc1	L929 necroptosis 85 (no result: Bim-Mcl-1) | zVAD death conf inactive
